High-throughput results as filed in PubChem BioAssay.
CF NFkB inh: cystic fibrosis NF-kB activation inhibition | KKLEB NF-kB-GFP reporter, PAF-induced, GFP fluorescence overnight | inhibition, % at 5 µM | hit rate 0.86% among 360,000;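 active = at least 50% inhibition at 5 µM, scaled per plate between neutral and stimulator controls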;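 also: PAF is a Pseudomonas aeruginosa culture filtrate used as stimulus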
ABHD5 PLIN5 PPI: blocks binding of human ABHD5 to perilipin-5; inhibition, % at 4 µM; Split G. princeps luciferase complementation, luminescence, 4 h; Q00G26+Q8WTS1; hit rate 0.78% among 360,000;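 active = inhibition above the mean inhibition across every tested compound plus 3 SD, cut at about 22% in these data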
Target sequence (Q00G26 whole entry, looked up): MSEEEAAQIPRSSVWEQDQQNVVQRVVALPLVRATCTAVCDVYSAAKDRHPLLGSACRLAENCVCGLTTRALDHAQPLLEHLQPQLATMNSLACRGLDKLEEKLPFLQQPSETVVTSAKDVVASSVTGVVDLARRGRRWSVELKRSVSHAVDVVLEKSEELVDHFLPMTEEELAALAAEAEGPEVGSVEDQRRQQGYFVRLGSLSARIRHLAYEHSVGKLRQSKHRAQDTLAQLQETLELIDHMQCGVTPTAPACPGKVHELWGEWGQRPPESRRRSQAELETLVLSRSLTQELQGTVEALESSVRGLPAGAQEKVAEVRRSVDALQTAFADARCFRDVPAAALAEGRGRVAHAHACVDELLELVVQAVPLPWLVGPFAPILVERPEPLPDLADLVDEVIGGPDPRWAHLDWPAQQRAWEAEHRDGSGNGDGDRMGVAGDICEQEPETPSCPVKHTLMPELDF
Target sequence (Q8WTS1 whole entry, looked up): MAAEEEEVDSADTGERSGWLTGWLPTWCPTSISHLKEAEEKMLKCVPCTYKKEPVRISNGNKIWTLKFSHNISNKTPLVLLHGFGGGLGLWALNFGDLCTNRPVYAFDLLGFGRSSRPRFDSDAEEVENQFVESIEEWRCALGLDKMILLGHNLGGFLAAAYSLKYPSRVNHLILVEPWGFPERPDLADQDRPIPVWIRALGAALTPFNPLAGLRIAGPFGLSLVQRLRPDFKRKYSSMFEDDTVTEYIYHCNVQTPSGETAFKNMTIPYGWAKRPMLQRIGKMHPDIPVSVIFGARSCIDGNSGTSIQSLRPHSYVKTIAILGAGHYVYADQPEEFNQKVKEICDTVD
KKLEB tox: counter-screen for CF NF-kB inhibitors: cytotoxicity; KKLEB CF airway cells viability, ATPlite luminescence, overnight; active compounds read low; cells stimulated with P. aeruginosa culture filtrate; hit rate 0.36% among 360,000; activity change (cytotoxicity), % at 5 µM;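 active = corrected activity change at or below -50% at 5 µM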
HIF-2a block: blocks HIF-2a reporter activity; 786-0 RCC cells HIF-2a reporter, luciferase luminescence, overnight; hit rate 0.72% among 360,000; inhibition, % at 18.8 µM;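 active = inhibition of the luminescence signal of 40% or more relative to plate controls, in a single-dose primary screen at 18.75 µM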
MITF TRPM1 inh: inhibitors of MITF-driven TRPM1 promoter in melanoma cells | SK-MEL-5 TRPM1 promoter luciferase, 24 h | inhibition, % at 12.5 µM | hit rate 0.83% among 330,000 | AID 488899;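 active = mean inhibition across replicates of 60% or more, whatever share of single replicates reaches that level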
Peg3 promoter: inhibitors of Peg3 promoter; HeLa PEG-Prom luciferase reporter, luminescence, overnight; inhibition, % at 20 µM; hit rate 1.7% among 360,000;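 active = inhibition of at least 50% at 20 µM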
CF NFkB conf: confirmation of cystic fibrosis induced NF-kB inhibitors; KKLEB CF airway cells, PAF-induced NF-kB-GFP fluorescence, overnight; inhibition, % at 5 µM; hit rate 64% among 1,300; shares compounds with CF NFkB inh; AID 602472; in the data active = inhibition above about 40%;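 also: stimulus PAF is a Pseudomonas aeruginosa filtrate and not platelet activating factor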
Large screens that a line does not name were inactive (follow-up assays come after a bar, where shown). Most compounds without a hit are left out; they make up all but 3% or so of the library.

Cc1ccc(C(=O)COc2cc(O)c3c(=O)cc(-c4ccccc4)oc3c2)cc1	CF NFkB inh 69.2 | CF NFkB conf 42.8
CCN(CC)C(=O)Cn1cc(C(=O)C(=O)NCCc2c[nH]c3ccccc23)c2ccccc21	none
CCSc1nsc(NC(=O)Nc2cccc(OC)c2)n1	CF NFkB inh 70 | CF NFkB conf 53
O=S1(=O)CCOCCCN1Cc1ccccc1F	none
COC(=O)C[C@H]1CC[C@@H](NC(=O)Nc2cccc(OC)c2)[C@@H](CO)O1	none (no result: CF NFkB inh, KKLEB tox, MITF TRPM1 inh, Peg3 promoter)
Cc1cccc(NC(=O)CNC(=O)CSc2ncccn2)c1C	none
c1cc(-c2nnc3sc(C4CCCCC4)nn23)ccn1	CF NFkB inh 51 | CF NFkB conf 64
COC(=O)C(NC(=O)c1ccccc1)c1ccccc1 (stereo not given)	none
CCOc1ccc(OCC(=O)OC(C)C(=O)NC2CCCC2)cc1 (stereo not given)	none
COc1ccccc1Cn1c(=O)c2ccccc2n2c(SCc3csc(C)n3)nnc12	none
CC1C(=O)N(Cc2cn(Cc3ccco3)nn2)CCS(=O)(=O)N1Cc1ccc(-c2ccc(Cl)c(Cl)c2)cc1 (stereo not given)	CF NFkB inh 65 (no result: MITF TRPM1 inh) | CF NFkB conf inactive
Cc1onc(-c2ccccc2)c1C(=O)NC(C)CCc1ccccc1 (stereo not given)	none
O=C(CCN1C(=O)c2cccc3cccc(c23)C1=O)NCc1ccco1	none
COc1cccc(-n2ccn(CC(=O)NCCc3ccccc3)c(=O)c2=O)c1	none
Cc1cc(Br)ccc1OCCCCN1CCCCC1	none
CC(C)C[C@H]1CNC(=S)N1C[C@H]1CCCN1C[C@H](Cc1ccc(O)cc1)N1C[C@H](CC(C)C)N(CCc2ccccc2)C1=S	CF NFkB inh 55.7, ABHD5 PLIN5 PPI 22.8 (no result: MITF TRPM1 inh) | CF NFkB conf inactive
CC1CCCC(C)N1CCOc1cc(N)ccc1C#N (stereo not given)	none
Cc1cccc(C)c1NC(=O)Nc1nc(C(N)c2ccccc2Cl)cs1 (stereo not given)	none (no result: MITF TRPM1 inh)
CN(C)c1nc(N(C)C)nc(N(C#N)CN2C(=O)c3ccccc3S2(=O)=O)n1	none
NC(c1csc(NC(=O)Nc2cccc(Cl)c2)n1)c1ccccc1Cl (stereo not given)	CF NFkB inh 91, Peg3 promoter 100 (no result: MITF TRPM1 inh) | CF NFkB conf 77
COc1ccccc1CNC(=O)C1CCC(CNS(=O)(=O)c2ccccc2)CC1 (stereo not given)	none
O=C1c2ccccc2C(=O)c2[nH]cnc21	none
Cc1ccc(S(=O)(=O)CC(CN2CCCCC2)N2CCCCC2)cc1 (stereo not given)	CF NFkB inh 53, MITF TRPM1 inh 69 | CF NFkB conf 57
COC(=O)N1C(=O)[C@@](c2ccccc2)(C(C)C)N1C(=O)OC	CF NFkB inh 58 | CF NFkB conf 51
C=CCN(CC=C)c1ncnc2[nH]ncc12	CF NFkB inh 65 | CF NFkB conf 63
Cc1cccc(C(=O)N2[C@@H](C(C)C)COc3cc(Br)ccc3S2(=O)=O)c1	CF NFkB inh 60.8, Peg3 promoter 57.1 | CF NFkB conf 58.8
Cc1cccc(NC(=O)c2nc[nH]c2C(=O)NCCCNC(=O)c2[nH]cnc2C(=O)Nc2cccc(C)c2)c1	CF NFkB inh 63.9, Peg3 promoter 93.0 | CF NFkB conf 78.7
NC(CO)c1csc(NC(=O)Nc2ccccc2Cc2ccccc2)n1 (stereo not given)	none (no result: MITF TRPM1 inh)
O=C(Nc1ccc(F)cc1)Nc1nnc(COc2ccccc2F)s1	CF NFkB inh 58 | CF NFkB conf 44
CN(C)CCCn1c(=S)[nH]c2ccccc2c1=O	none
O=C(OCC(=O)N1CCc2ccccc21)c1n[nH]c(=O)c2ccccc12	none
Cc1ccc(NC(=O)/C(C#N)=C/c2cn(CC(=O)NCc3ccco3)c3ccccc23)cc1C	none
CCN(C(=O)c1cc(S(=O)(=O)N2CCCCC2)c[nH]1)c1ccc(OC)cc1	CF NFkB inh 50 | CF NFkB conf 46
CCc1cc2c(-c3ccccc3)cc(=O)oc2cc1OC(C)C(=O)O (stereo not given)	none (no result: MITF TRPM1 inh)
NC1(C#Cc2ccc3c(=O)c4ccccc4sc3c2)CCCCC1	none
Cc1nc(N2CCC(C(N)=O)CC2)c2c(-c3cccs3)csc2n1	CF NFkB inh 66.7 | CF NFkB conf 68.2
Cc1ccc(NCC2(N=Cc3ccccc3)OC(CO)C(O)C2O)cc1 (stereo not given)	none
O=C(O)CN1C(=O)/C(=C\c2cc(Br)ccc2OCc2ccccc2Cl)SC1=S	none
Cc1ccc(Cn2ccsc2=NC(=O)COC(=O)c2ccc(NC(=O)CC#N)cc2)cc1	none
O=C(NNC(=S)Nc1cccc(C(F)(F)F)c1)c1cccc(Cl)c1	CF NFkB inh 50.7 | CF NFkB conf 76.6
CCCC1/C(=N/O)CC(c2ccccc2)NC1c1ccccc1 (stereo not given)	CF NFkB inh 75, Peg3 promoter 60 | CF NFkB conf 60
CCCCN(C(=O)Cc1ccc(S(=O)(=O)N2CCOCC2)s1)c1c(N)n(CCCC)c(=O)[nH]c1=O	none
Nc1nccc(SCc2ccc(Cl)cc2Cl)n1	CF NFkB inh 56.7 | CF NFkB conf 55.5
C=CCn1cnc2c(c1=O)c1nc3ccccc3nc1n2/N=C/c1cc(OC)c(OC)c(OC)c1	CF NFkB inh 50.9 | CF NFkB conf 116.6
O=C(NNC1=NCCC1)C1CC1	none
COc1ccc(Oc2nc3c(c(=O)n(C)c(=O)n3C)n2C)cc1	none
CC1CCc2sc3ncnc(N4CCOCC4)c3c2C1 (stereo not given)	CF NFkB inh 51 | CF NFkB conf 57
Cc1cc(N)n2ncc(-c3ccc(Cl)cc3)c2n1	none
O=[N+]([O-])c1ccc2ncnc(Nc3ccc4c(c3)OCCO4)c2c1	CF NFkB inh 65 | CF NFkB conf inactive
COc1ccc(CC(N)c2csc(NC(=O)c3ccccc3OC)n2)cc1 (stereo not given)	none (no result: MITF TRPM1 inh)
COc1cccc(CNC(=O)CCCn2nc(C)c3c(C)n(-c4ccc(C)cc4)nc3c2=O)c1OC	none
C=C1CCC[C@]2(C)C[C@H]3OC(=O)C(CN(Cc4ccc(OC)c(OC)c4)CC(C)O)[C@H]3CC12 (stereo not given in full)	CF NFkB inh 56 | CF NFkB conf 47
CCCCOC(=O)Nc1ccc(S(=O)(=O)Nc2nc(C)cc(C)n2)cc1	CF NFkB inh 53.3 | CF NFkB conf inactive
O=C(CCc1ccccc1)N=C1SC2CS(=O)(=O)CC2N1c1ccccc1F (stereo not given)	none
COc1ccc(S(=O)(=O)N2c3ccc(F)cc3CCC2C)cc1 (stereo not given)	CF NFkB inh 50.0 | CF NFkB conf 83.3
Cc1ccc(S(=O)(=O)Oc2ccc(/C=N/NC(=O)c3nn(C)cc3[N+](=O)[O-])cc2)cc1	CF NFkB inh 51 | CF NFkB conf inactive
Cc1c(Cl)cccc1N=C1SCCN1C(=O)CN1C(=O)NC2(CCCC2)C1=O	CF NFkB inh 53 | CF NFkB conf 40
